Counter-ions that a name gives are not always drawn. The whole screen tested about 2,100 compounds, of which about 180 (8.6%) showed an effect of 50% or more. This is one part of a sample in which strong results are shown more often than they occur.

In this assay the test system is MOLM1 and UCSD/AML1 (averaged). Description: cell viability relative to DMSO control (POC); higher = less growth inhibition. To be noted: 1 µM; 72 h. The protocol:
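Primary viability screen in the 3q26 EVI1-high AML cell lines MOLM1 and UCSD/AML1 (1.5e3 cells/well, 384-well), compounds at 1 uM for 72 h. ATP CellTiter-Glo read-out given as percent of viable cells over DMSO control (POC), averaged over duplicates. DMSO was the negative control and 5 uM etoposide the positive control. This mapping covers the MicroSource Spectrum and Selleck anticancer libraries (drug names).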
Take `CCCCCCCCCCCCCCCC(=O)OC[C@@H](NC(=O)C(Cl)Cl)[C@H](O)c1ccc([N+](=O)[O-])cc1`: the cell viability came to 96.2%.

Turning to `O=C(O)CCC(=O)OC[C@@H](NC(=O)C(Cl)Cl)[C@H](O)c1ccc([N+](=O)[O-])cc1`, the cell viability came out at 40.2%.

Consider `O=C(N[C@H](CO)[C@H](O)c1ccc([N+](=O)[O-])cc1)C(Cl)Cl`, for which the cell viability is 101%.

As to `C[C@@H]1CC[C@@]23CCC4(C)[C@@](C=CC5[C@@]6(C)CCC(=O)C(C)(C)C6CC[C@]54C)(OC2=O)C3[C@H]1C` (some centres undefined), the cell viability came out at 95.6%.

In the case of `Oc1cc(O)c2c(c1)O[C@H](c1cc(O)c(O)c(O)c1)[C@H](O)C2`, the cell viability is 97.9%.

`COc1ccc2c(c1)OC[C@@H](Cc1ccc(OC)c(OC)c1)[C@@H]2O`: the cell viability came out at 82.3%.

In the case of `CCCCCC/C=C\CCCCCCCc1cccc(O)c1C(=O)O`, the cell viability stood at 81.2%.

For `CC(=O)O[C@H]1CC[C@@]2(C)[C@H](CC[C@@H]3[C@@H]2CC[C@]2(C)[C@@H]4[C@H](C[C@@H]32)O[C@]2(CC[C@@H](C)CO2)[C@H]4C)C1`, the cell viability was determined as 94.2%.

For `CO[C@H]1/C=C\C=C(/C)C(=O)NC2=CC(=O)C(NCCN(C)C)=C(C[C@@H](C)C[C@H](OC)[C@H](O)[C@@H](C)/C=C(\C)[C@@H]1OC(N)=O)C2=O` [17-DMAG HCl (Alvespimycin)], the cell viability stood at 2.31%.

`C=CCNC1=C2C[C@@H](C)C[C@H](OC)[C@H](O)[C@@H](C)/C=C(\C)[C@H](OC(N)=O)[C@@H](OC)/C=C\C=C(/C)C(=O)NC(=CC1=O)C2=O` [17-AAG (Tanespimycin)]: the cell viability worked out at 29.1%.

Turning to `COC1=C2C[C@@H](C)C[C@H](OC)[C@H](O)[C@@H](C)/C=C(\C)[C@H](OC(N)=O)[C@@H](OC)/C=C\C=C(/C)C(=O)NC(=CC1=O)C2=O` [Geldanamycin], the cell viability was 0.865%.

In the case of `C=C1[C@@H]([C@@]2(C)C=CC(=O)C(C)(C)[C@@H]2CC(=O)OC)CC[C@@]2(C)[C@H](c3ccoc3)OC(=O)[C@H]3O[C@]132`, the cell viability is 102%.

For `COC1=CC(=O)C=C(OC)C1=O`, the cell viability was determined as 91.5%.

Regarding `COc1cc(OC)c(C(C)=O)c(O)c1C`, the cell viability came out at 111%.

On to `CN[C@@H](C)C(=O)N[C@H]1CN(C(=O)CC(C)C)CC[C@H]2CC[C@@H](C(=O)NC(c3ccccc3)c3ccccc3)N2C1=O`, for which the cell viability was 68.5%.

As to `CON`, the cell viability stood at 109%.

With `CC(=O)OC/C=C(\C)CC/C=C(\C)CC/C=C(\C)CC/C=C(\C)CC/C=C(\C)CC/C=C(\C)CC/C=C(\C)CC/C=C(\C)CCC=C(C)C`, the cell viability was determined as 106%.

Take `O=C1C=C2CC3(O)COc4c(ccc(O)c4O)C3=C2C=C1O` (centres undefined): the cell viability is 97.6%.

On to `Cc1c2oc3c(C)ccc(C(=O)N[C@@H]4C(=O)N[C@H](C(C)C)C(=O)N5CCC[C@H]5C(=O)N(C)CC(=O)N(C)[C@@H](C(C)C)C(=O)O[C@@H]4C)c3nc-2c(C(=O)N[C@@H]2C(=O)N[C@H](C(C)C)C(=O)N3CCC[C@H]3C(=O)N(C)CC(=O)N(C)[C@@H](C(C)C)C(=O)O[C@@H]2C)c(N)c1=O`, for which the cell viability was found to be 1.96%.

The values above are taken from the supplement of paper PMC11150407.
